Experimental data as given in PubChem BioAssay AID743398 (Broad Institute, 2014).
Screen size: about 300,000 compounds; about 3,600 (1.2%) were called active. The sample holds actives, similar compounds and a random draw of the others, so the mix is not that of the screen. A number with no mark means an inactive call. Rule as the data show it: active = activation above about 30% (passing the limit was not always enough); inconclusive = no clear call, values can overlap the other calls.

Assay: Wnt/beta-catenin pathway activators, primary screen, cell-based, plate reader, single point (AID 743398);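 also: 0% = neutral control wells and 100% = positive control wells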
Conditions: Wnt/beta-catenin reporter cell assay, activator, at 9.35 µM, stronger effect = higher value

With `Cc1cc(CO)nn1-c1ccc([N+](=O)[O-])cc1` as the molecule, how does the activation read?
The activation was 3.25%.

Which activation does the source give for `COc1cccc(NC(=O)Nc2ccc(F)cc2)c1` here?
Its activation is 4.29%.

With `COCCNC(=O)C(c1ccc(C)o1)N(Cc1ccccc1)C(=O)Cn1nnc2ccccc21` (stereo unspecified) as the molecule, how does the activation read?
The activation was 40.8% (active).

With `Cc1ccc(C(=O)c2c(NC(=O)c3ccncc3)sc3c2CCCC3)cc1` as the molecule, how does the activation read?
The activation was 38.4% (active).

With `O=C1Nc2ccccc2-n2nnnc2C1N1CCN(c2cccc(C(F)(F)F)n2)CC1` (stereo unspecified) as the molecule, how does the activation read?
The activation was -4.31%.

With `CCC(c1nnnn1-c1ccc2c(c1)OCCO2)N1CCN(c2ccc(C(F)(F)F)cn2)CC1` (stereo unspecified) as the molecule, how does the activation read?
Its activation is 0.0485%.

Which activation does the source give for `COc1ccccc1-c1cc(C(=O)N2CCCCC2)no1` here?
The activation was 0.293%.

For `O=C(NCCCn1ccnc1)c1cc(-c2ccccc2)on1`, which activation is on record?
The activation was 113% (active).

With `COC(=O)[C@]12C[C@H](CC(=O)NCc3cccc(C(F)(F)F)c3)C(=O)N(Cc3ccc4c(c3)OCO4)C1=C[C@H](COCc1ccccc1)O[C@@H]2C` as the molecule, how does the activation read?
Its activation is -11.9%.

With `O=C(NC1CCCCC1)c1cc(C2CC2)on1` as the molecule, how does the activation read?
Its activation is 24.8%.

For `CC(C)[C@@H](C)/C=C/[C@@H](C)[C@H]1CC[C@@H]2[C@]1(C)CCC1[C@]23C=C[C@]2(C[C@@H](O)CC[C@]12C)N(c1ccc([N+](=O)[O-])cn1)O3` (stereo partly specified), which activation is on record?
The activation was -14.5%.

Which activation does the source give for `C=CCN=C1NC(c2ccccc2)C(C(=O)OC)=C(C)N1Cc1ccc(C(F)(F)F)cc1` (stereo unspecified) here?
Its activation is -8.4%.

For `COc1cc(/C=N/N2CCN(c3ccccc3)CC2)ccc1OC(C)=O`, which activation is on record?
The activation was 3.52%.

For `Cn1cccc1C(=O)OCC(=O)c1ccc(Br)s1`, which activation is on record?
Its activation is 47.9% (active).

For `CCOC(=O)[C@]12CCC=C1N(Cc1ccco1)C(=O)[C@H](CC(=O)NCc1cccc(C(F)(F)F)c1)C2`, which activation is on record?
The activation was -1.73%.

With `O=C(NCCOc1ccccc1)N1[C@H]2CC[C@@H]1C=C(c1ccc(F)cc1OCc1ccccc1)C2` as the molecule, how does the activation read?
The activation was -5.01%.

For `CCOC(=O)c1cc(-c2sc(NC(=O)c3ccccc3)nc2C)n(-c2ccc(Br)cc2)n1`, which activation is on record?
Its activation is -1.56%.

With `COC(=O)C1=C(C)N(Cc2cccc(C(F)(F)F)c2)C(=NCc2ccccc2)NC1c1ccccc1C(F)(F)F` (stereo unspecified) as the molecule, how does the activation read?
The activation was -15.6%.

With `O=C(NCc1ccccc1)[C@@H]1CCCN1C(=O)[C@H]1CCCN1C(=O)c1cccc(Cl)c1` as the molecule, how does the activation read?
Its activation is 3.03%.

With `C=CCN1C(=O)C(Cc2cccc(Cl)c2)S/C1=N/N=C/c1ccco1` (stereo unspecified) as the molecule, how does the activation read?
Its activation is -5.07%.

Which activation does the source give for `CCOC(=O)[C@]12CCCC=C1N(Cc1ccc(Cl)cc1Cl)C(=O)[C@H](CC(=O)N1CCCCC1)C2` here?
Its activation is -0.046%.

Which activation does the source give for `Clc1cccc(Cl)c1Cn1nnc(-c2cccs2)n1` here?
Its activation is 32.4% (active).

For `COc1cc(C(O)c2nc3ccccc3n2C)cc(OC)c1OC` (stereo unspecified), which activation is on record?
Its activation is -0.72%.

With `Cc1cc(NC(=O)COc2ccccc2C#N)no1` as the molecule, how does the activation read?
Its activation is 19%.

Which activation does the source give for `O=C(c1cc(COc2ccc(F)cc2F)on1)N1CCOCC1` here?
Its activation is 12.4%.

For `CN1CCCCC(NC(=O)C(C)(C)C)C1=O` (stereo unspecified), which activation is on record?
The activation was -0.306%.

With `Cc1ccc(NC(=O)c2c(NC(=O)CCC(=O)O)sc3c2CCCCC3)cc1` as the molecule, how does the activation read?
Its activation is 29.5%.

With `O=C1C(Sc2cccc(F)c2)=C[C@@]2(O)CC[C@@H](O)[C@]1(Sc1cccc(F)c1)[C@H]2O` as the molecule, how does the activation read?
Its activation is -1.51%.

With `CCc1nc2c(OCCOc3ccccc3)cccn2c1N(C=O)Cc1ccc(OC)cc1` as the molecule, how does the activation read?
The activation was -2.79%.

Which activation does the source give for `COc1ccc(OCc2cc(C(=O)N3CCCC3)no2)c2ccccc12` here?
Its activation is 43% (active).

Which activation does the source give for `O=C(CSc1ccc([N+](=O)[O-])cn1)Nc1ccc(N2CCOCC2)cc1` here?
The activation was 34.8% (active).

With `Cc1cccc(Nc2nc(-c3ccccc3)cs2)n1` as the molecule, how does the activation read?
The activation was 19.7%.

With `Cc1c(C(=O)N2CCCc3ccccc32)sc2nc(-c3ccccc3)cn12` as the molecule, how does the activation read?
The activation was 51.4% (active).

For `O=C(/C=C/c1ccccc1)Nc1nnc(SCC(=O)c2ccc3ccccc3c2)s1`, which activation is on record?
Its activation is -11.8%.

For `Clc1ccc(Nc2nc(-c3cccs3)cs2)nc1`, which activation is on record?
The activation was 25.2%.

For `CCc1cccc(CC)c1N1C(=O)CC(Sc2ccccc2N)C1=O` (stereo unspecified), which activation is on record?
Its activation is 2.41%.

Which activation does the source give for `CC1(C)OC(=O)C2=C(CC(CCc3ccccc3)OC2c2ccc(Cl)cc2)O1` (stereo unspecified) here?
The activation was -2.32%.

Which activation does the source give for `Cc1ccccc1-c1nc(NC(C)C)nc2cc(-c3ccccc3)sc12` here?
The activation was -8.66%.

For `O=C(Nc1ccc(O)cc1)c1ccc(NC(=O)c2ccco2)cc1`, which activation is on record?
Its activation is 9.09%.

Which activation does the source give for `CC(C)(C)CC(=O)Nc1nc(C(N)Cc2ccc(C(F)(F)F)cc2)cs1` (stereo unspecified) here?
Its activation is -3.02%.

For `CCN(CC)C(=O)CSc1ncnc2c1cnn2-c1ccccc1`, which activation is on record?
The activation was 61.3% (active).

For `NC(=O)c1ncn([C@@H]2O[C@H](C(=O)O)[C@@H](O)[C@H]2O)n1`, which activation is on record?
Its activation is 3.51%.

With `COc1cc(/C=C2/C(=O)ON=C2C)ccc1OCc1ccccc1F` as the molecule, how does the activation read?
Its activation is 48.1% (active).

For `CCCCc1c(-c2ccc(Br)cc2)ncn1CCc1ccccc1OC`, which activation is on record?
Its activation is -12.1%.

Which activation does the source give for `O=C(Nc1ccc(F)cc1)c1cc2c(s1)CCCC2` here?
Its activation is 53% (active).

For `N#Cc1cccc(C(=O)NCC2CCN(C(=O)C(=O)c3cc4ccccc4o3)CC2)c1`, which activation is on record?
The activation was -4.03%.

Which activation does the source give for `Cc1ccc(CSc2nnc(-c3cnccn3)n2C)cc1` here?
Its activation is 2.04%.

For `CCOC(=O)N1CCN(C(=O)C[C@@H]2C[C@@]3(C(=O)OC)CC(C)(C)CC=C3N(Cc3ccco3)C2=O)CC1`, which activation is on record?
Its activation is 0.171%.

For `O=C(Nc1ccc(Cl)cn1)c1ccc2c(c1)OCCO2`, which activation is on record?
The activation was 24.2%.

With `COc1ccc(OC)c(C(O)c2ncc(-c3cccc(C(F)(F)F)c3)[nH]2)c1` (stereo unspecified) as the molecule, how does the activation read?
Its activation is -1.7%.

For `COC(=O)c1ccc(CSc2ccc(S(=O)(=O)N3CCCCC3)cn2)cc1`, which activation is on record?
Its activation is -0.89%.

With `O=C(Cn1c(=S)nc2ccccn21)N1CCc2ccccc2C1` as the molecule, how does the activation read?
The activation was 17.7%.

With `O=C(Nc1ccc(NC(=O)c2ccccc2F)cc1)c1ccccc1F` as the molecule, how does the activation read?
Its activation is -1.97%.

For `Cn1nc(N)c2ncc(C(Cl)(Cl)Cl)nc21`, which activation is on record?
Its activation is -2.14%.

For `c1c2c(cc3sc(N4CCCCC4)nc13)OCCO2`, which activation is on record?
The activation was 1.11%.

With `CC(C)c1ccc(S(=O)(=O)N2CCN(C(=O)c3ccc(N4CCCC4)c([N+](=O)[O-])c3)CC2)cc1` as the molecule, how does the activation read?
Its activation is -1.38%.
